Laboratory results as given in the supplement of paper PMC10849652.
The full data set covers some 7,900 targets. This sample favours those with a hit. About 0.6% of all pairs of compound and target were hits.

Compound: c1cn2cc(-c3ccc4cn[nH]c4c3)nc(Nc3ccc(N4CCOCC4)cc3)c2n1 [entospletinib]
Test: log2 fold change, soluble protein after heating vs DMSO (PISA); higher = thermal stabilisation; K562 cells, 10 uM, 30 min; active = over 0.2 and 3.5 SD of the protein, either way, in both replicates (recomputed)
Method in brief: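 For each measurement, 10 μM compound was applied for 30 min to K562 cells at 2×10^6 cells/mL. Aliquots were heated for 3 min across 48°C-58°C, pooled, and extracted in PBS with 0.5% NP-40 at 4°C; the supernatant after 21,000xg for 90 min was soluble protein. This was quantified by TMTpro 16plex LC-MS/MS with channel sums equalised, and thermal stability was reported relative to control samples from duplicates, on a log2 fold-change scale.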

UniProt Q6NXR4, sequence (Q6NXR4 whole entry, looked up): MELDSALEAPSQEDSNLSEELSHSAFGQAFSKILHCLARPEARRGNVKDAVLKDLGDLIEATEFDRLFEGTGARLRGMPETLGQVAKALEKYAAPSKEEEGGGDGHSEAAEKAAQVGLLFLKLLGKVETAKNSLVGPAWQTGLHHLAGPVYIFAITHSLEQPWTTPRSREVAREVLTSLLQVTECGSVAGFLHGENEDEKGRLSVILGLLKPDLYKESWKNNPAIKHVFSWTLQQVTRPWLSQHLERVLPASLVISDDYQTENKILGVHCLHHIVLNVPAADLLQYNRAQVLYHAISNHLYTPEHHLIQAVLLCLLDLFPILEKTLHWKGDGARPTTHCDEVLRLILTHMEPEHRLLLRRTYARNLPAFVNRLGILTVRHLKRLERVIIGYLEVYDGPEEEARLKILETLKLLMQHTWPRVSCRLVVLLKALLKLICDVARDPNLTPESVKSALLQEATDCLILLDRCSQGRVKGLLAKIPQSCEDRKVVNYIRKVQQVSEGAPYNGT
UniProt Q96QU8, sequence (Q96QU8 whole entry, looked up): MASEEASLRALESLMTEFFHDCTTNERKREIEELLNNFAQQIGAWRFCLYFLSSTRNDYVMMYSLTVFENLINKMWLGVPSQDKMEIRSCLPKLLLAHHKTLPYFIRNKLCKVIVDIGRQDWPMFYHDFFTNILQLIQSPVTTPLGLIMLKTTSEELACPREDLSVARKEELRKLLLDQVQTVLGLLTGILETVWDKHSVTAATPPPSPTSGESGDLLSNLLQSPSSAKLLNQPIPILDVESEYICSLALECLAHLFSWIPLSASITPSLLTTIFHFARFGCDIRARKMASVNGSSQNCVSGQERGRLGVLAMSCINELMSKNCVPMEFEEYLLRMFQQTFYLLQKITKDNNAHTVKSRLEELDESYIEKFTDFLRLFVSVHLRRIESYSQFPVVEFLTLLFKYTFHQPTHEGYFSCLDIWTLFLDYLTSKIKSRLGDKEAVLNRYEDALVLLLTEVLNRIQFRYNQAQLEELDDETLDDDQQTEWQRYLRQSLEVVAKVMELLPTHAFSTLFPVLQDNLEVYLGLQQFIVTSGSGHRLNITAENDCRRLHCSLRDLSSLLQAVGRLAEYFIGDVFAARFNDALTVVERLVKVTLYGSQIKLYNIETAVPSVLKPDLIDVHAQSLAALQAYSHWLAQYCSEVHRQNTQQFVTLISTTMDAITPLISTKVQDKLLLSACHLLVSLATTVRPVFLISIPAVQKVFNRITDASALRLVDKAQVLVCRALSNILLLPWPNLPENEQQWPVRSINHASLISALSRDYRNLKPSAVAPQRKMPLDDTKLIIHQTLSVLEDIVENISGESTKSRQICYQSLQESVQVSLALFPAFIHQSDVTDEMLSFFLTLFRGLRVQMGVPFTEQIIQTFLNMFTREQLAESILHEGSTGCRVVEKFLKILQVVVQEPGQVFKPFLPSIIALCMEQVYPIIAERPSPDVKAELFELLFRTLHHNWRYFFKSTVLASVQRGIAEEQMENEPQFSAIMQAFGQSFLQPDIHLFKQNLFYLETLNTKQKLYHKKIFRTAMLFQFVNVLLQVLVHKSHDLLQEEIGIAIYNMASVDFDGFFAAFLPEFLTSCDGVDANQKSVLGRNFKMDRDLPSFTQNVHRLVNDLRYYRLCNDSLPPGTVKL
UniProt Q5VIR6, sequence (Q5VIR6 whole entry, looked up): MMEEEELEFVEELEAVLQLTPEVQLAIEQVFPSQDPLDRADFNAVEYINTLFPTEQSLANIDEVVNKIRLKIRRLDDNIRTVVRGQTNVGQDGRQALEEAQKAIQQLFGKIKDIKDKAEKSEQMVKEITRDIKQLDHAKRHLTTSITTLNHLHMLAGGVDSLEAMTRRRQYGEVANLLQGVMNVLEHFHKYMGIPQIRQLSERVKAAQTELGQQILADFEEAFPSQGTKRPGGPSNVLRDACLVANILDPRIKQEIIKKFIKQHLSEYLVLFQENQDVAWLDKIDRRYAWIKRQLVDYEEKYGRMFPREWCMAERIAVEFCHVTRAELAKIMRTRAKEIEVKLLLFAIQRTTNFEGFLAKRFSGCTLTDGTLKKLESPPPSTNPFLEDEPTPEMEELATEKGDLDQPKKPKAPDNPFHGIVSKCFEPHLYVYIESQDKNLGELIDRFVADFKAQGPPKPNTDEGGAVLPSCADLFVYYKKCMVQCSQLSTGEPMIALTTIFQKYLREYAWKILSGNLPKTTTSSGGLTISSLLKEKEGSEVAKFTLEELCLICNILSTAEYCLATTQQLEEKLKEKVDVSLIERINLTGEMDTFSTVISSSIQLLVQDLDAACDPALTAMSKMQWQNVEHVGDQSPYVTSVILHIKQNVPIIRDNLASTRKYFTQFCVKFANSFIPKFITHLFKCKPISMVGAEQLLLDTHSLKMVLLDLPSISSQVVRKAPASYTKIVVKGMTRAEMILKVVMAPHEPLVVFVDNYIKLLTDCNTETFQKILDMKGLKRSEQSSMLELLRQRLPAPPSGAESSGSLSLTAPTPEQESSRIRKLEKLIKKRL
UniProt Q9HAD4, sequence (Q9HAD4 whole entry, looked up): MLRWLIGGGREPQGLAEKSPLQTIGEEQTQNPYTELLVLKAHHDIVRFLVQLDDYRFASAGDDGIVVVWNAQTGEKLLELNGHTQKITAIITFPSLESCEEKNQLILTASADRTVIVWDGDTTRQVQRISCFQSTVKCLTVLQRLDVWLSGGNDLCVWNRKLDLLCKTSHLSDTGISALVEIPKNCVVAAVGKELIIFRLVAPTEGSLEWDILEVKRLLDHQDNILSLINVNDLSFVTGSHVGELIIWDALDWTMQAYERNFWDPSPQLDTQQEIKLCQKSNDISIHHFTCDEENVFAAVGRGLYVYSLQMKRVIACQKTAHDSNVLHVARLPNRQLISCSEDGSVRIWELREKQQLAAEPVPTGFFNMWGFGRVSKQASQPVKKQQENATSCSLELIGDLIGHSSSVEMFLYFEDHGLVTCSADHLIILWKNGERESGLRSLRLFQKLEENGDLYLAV
UniProt Q7Z392, sequence (Q7Z392 whole entry, looked up): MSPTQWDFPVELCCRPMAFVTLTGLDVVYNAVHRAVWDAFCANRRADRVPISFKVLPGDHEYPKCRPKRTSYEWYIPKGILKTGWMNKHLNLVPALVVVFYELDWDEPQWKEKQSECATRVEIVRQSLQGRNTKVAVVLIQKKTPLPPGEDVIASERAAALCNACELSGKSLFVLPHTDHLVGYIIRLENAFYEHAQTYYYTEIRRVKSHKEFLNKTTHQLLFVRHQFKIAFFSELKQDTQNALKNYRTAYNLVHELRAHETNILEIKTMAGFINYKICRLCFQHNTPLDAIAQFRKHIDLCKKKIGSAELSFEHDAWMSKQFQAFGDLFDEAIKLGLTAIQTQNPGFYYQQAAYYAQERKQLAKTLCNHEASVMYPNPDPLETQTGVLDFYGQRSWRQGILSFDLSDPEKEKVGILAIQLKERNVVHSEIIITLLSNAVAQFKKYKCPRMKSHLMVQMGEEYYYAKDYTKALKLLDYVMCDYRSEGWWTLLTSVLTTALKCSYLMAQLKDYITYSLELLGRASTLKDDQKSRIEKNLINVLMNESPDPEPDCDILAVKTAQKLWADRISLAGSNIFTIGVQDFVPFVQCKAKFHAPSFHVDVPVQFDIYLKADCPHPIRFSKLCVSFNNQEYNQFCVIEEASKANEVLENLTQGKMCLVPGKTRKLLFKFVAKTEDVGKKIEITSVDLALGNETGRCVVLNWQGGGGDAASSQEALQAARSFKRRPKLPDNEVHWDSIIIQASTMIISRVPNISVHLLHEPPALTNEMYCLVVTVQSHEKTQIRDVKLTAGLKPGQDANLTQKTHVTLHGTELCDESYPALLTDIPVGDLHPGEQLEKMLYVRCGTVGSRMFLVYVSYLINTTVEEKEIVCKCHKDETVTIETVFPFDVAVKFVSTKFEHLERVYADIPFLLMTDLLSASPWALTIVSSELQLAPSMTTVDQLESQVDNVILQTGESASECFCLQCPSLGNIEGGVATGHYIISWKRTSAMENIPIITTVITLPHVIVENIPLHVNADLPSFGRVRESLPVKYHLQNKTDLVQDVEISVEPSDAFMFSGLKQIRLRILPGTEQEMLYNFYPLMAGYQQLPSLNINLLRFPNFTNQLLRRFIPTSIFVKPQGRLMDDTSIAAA
UniProt Q9P253, sequence (Q9P253 whole entry, looked up): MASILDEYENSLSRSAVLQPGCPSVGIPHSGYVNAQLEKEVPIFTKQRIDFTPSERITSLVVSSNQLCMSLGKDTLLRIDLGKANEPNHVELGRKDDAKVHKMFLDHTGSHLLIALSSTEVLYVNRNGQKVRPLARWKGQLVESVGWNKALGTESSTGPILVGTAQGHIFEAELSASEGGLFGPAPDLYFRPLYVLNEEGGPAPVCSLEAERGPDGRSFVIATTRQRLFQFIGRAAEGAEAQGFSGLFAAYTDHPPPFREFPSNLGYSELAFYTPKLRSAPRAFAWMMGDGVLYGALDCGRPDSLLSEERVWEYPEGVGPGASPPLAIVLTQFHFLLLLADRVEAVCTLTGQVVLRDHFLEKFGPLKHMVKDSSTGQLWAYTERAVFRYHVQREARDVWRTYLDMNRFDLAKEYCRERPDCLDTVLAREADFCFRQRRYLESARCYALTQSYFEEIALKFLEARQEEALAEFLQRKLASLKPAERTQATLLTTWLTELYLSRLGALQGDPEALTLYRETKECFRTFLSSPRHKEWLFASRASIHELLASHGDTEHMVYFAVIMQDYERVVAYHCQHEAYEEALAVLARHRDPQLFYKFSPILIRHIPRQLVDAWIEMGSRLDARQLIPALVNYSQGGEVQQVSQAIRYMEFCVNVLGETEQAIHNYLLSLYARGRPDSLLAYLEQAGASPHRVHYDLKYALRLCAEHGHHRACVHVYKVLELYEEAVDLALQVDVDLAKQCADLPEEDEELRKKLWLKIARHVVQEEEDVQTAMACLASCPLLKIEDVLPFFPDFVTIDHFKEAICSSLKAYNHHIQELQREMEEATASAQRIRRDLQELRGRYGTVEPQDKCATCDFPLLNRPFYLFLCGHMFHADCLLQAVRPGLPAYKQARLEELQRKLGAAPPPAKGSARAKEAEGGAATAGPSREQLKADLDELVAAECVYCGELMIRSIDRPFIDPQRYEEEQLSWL

log2 fold change, inactive:
WASHC2A (UniProt Q641Q2) 0.03
XPNPEP1 isoform 3 (UniProt Q9NQW7) -0.027
TRMT61A (UniProt Q96FX7) 0.123
TRIM28 (UniProt Q13263) -0.025
VPS53 isoform 4 (UniProt Q5VIR6) 0.003
WASHC5 (UniProt Q12768) -0.041
XPO6 (UniProt Q96QU8) -0.027
TMEM179B (UniProt Q7Z7N9) 0.098
UFD1 isoform 1 (UniProt Q92890) -0.047
UBIAD1 (UniProt Q9Y5Z9) -0.013
TRAPPC3 (UniProt O43617) -0.013
VPS18 (UniProt Q9P253) -0.07
XIAP (UniProt P98170) -0.066
TNPO3 (UniProt Q9Y5L0) -0.048
TMEM189-UBE2V1 (UniProt I3L0A0) -0.017
TRAPPC11 (UniProt Q7Z392) 0.012
WDR41 (UniProt Q9HAD4) -0.019
TPR (UniProt P12270) 0.067
USP48 (UniProt Q86UV5) -0.055
VPS72 isoform 2 (UniProt Q15906) 0.112
XPO1 (UniProt O14980) -0.016
TMTC3 (UniProt Q6ZXV5) 0.007
WDR4 (UniProt P57081) -0.027
TMEM87B (UniProt Q96K49) 0.063
TSEN2 (UniProt Q8NCE0) -0.041
TRAPPC2L (UniProt Q9UL33) 0.039
TRAPPC6B (UniProt Q86SZ2) -0.003
WDR61 (UniProt Q9GZS3) 0.009
XPNPEP3 (UniProt Q9NQH7) -0.025
TP53BP1 isoform 2 (UniProt Q12888) 0.087
UBE3D (UniProt Q7Z6J8) 0.091
UBE2D1 (UniProt P51668) -0.025
UBA1 (UniProt P22314) -0.025
VPS13B (UniProt Q7Z7G8) 0.053
TMEM208 (UniProt Q9BTX3) -0.062
VPS28 (UniProt Q9UK41) -0.039
TTI2 (UniProt Q6NXR4) 0.062
TTC38 (UniProt Q5R3I4) -0.114
VRK2 (UniProt Q86Y07) -0.078
